Targets with a hit are over-represented here; the source holds about 8,800 in all. About 0.5% of all pairs of compound and target were hits. Values without a mark were called inactive.
Legend:
Assay in all cases: log2 fold change, soluble protein after heating vs DMSO (PISA); higher = thermal stabilisation; K562 lysate, 10 uM; active = over 0.2 and 3.5 SD of the protein, either way, in both replicates (recomputed)
lapatinib = compound: CS(=O)(=O)CCNCc1ccc(-c2ccc3ncnc(Nc4ccc(OCc5cccc(F)c5)c(Cl)c4)c3c2)o1 [lapatinib]
Outline: (§1)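 Values give the log-two fold change in thermal stability against solvent controls, from duplicates. Crude K562 extract at 1 mg/mL protein, made by dounce homogenisation in PBS pH 7.4 with 1 mM MgCl2, was treated with 10 μM compound for 30 min. After 3 min heating across 48°C-58°C, aliquots were pooled, adjusted to 0.5% NP-40 at 4°C and centrifuged at 21,000xg for 90 min. The supernatant was measured by TMTpro 16plex LC-MS/MS with channel sums equalised.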

pictilisib = compound: CS(=O)(=O)N1CCN(Cc2cc3nc(-c4cccc5[nH]ncc45)nc(N4CCOCC4)c3s2)CC1 [pictilisib]
Outline: as §1

crizotinib = compound: C[C@@H](Oc1cc(-c2cnn(C3CCNCC3)c2)cnc1N)c1c(Cl)ccc(F)c1Cl [crizotinib]
Outline: as §1

[1] = compound: C[C@H](C1=CC=C(C=C1)C(=O)NC2=C3C=CNC3=NC=C2)N
Outline: as §1

duvelisib = compound: C[C@H](Nc1ncnc2nc[nH]c12)c1cc2cccc(Cl)c2c(=O)n1-c1ccccc1 [duvelisib]
Outline: as §1

gandotinib = compound: Cc1cc(Nc2cc(CN3CCOCC3)c3nc(C)c(Cc4ccc(Cl)cc4F)n3n2)n[nH]1 [gandotinib]
Outline: as §1

tozasertib = compound: Cc1cc(Nc2cc(N3CCN(C)CC3)nc(Sc3ccc(NC(=O)C4CC4)cc3)n2)n[nH]1 [tozasertib]
Outline: as §1

doramapimod = compound: Cc1ccc(-n2nc(C(C)(C)C)cc2NC(=O)Nc2ccc(OCCN3CCOCC3)c3ccccc23)cc1 [doramapimod]
Outline: as §1

bafetinib = compound: Cc1ccc(NC(=O)c2ccc(CN3CC[C@H](N(C)C)C3)c(C(F)(F)F)c2)cc1Nc1nccc(-c2cncnc2)n1 [bafetinib]
Outline: as §1

[2] = compound: Cc1cccc(CC(=O)N2CCc3c2ccc(-c2cn(C)c4ncnc(N)c24)c3F)n1
Outline: as §1

nilotinib = compound: Cc1cn(-c2cc(NC(=O)c3ccc(C)c(Nc4nccc(-c5cccnc5)n4)c3)cc(C(F)(F)F)c2)cn1 [nilotinib]
Outline: as §1

[3] = compound: Cc1nc(Nc2n[nH]c3c2CN(C(=O)N[C@H](CN(C)C)c2ccccc2)C3(C)C)c2sccc2n1
Outline: as §1

dasatinib = compound: Cc1nc(Nc2ncc(C(=O)Nc3c(C)cccc3Cl)s2)cc(N2CCN(CCO)CC2)n1 [dasatinib]
Outline: as §1

[4] = compound: Cc1ncc(-c2ccnc(Nc3ccc(S(C)(=O)=O)cc3)n2)n1C(C)C
Outline: as §1

[5] = compound: Cn1cc(-c2ccc3c(c2)CCN3C(=O)Cc2cccc(C(F)(F)F)c2)c2c(N)ncnc21
Outline: as §1

quisinostat = compound: Cn1cc(CNCC2CCN(c3ncc(C(=O)NO)cn3)CC2)c2ccccc21 [quisinostat]
Outline: as §1

tipifarnib = compound: Cn1cncc1[C@@](N)(c1ccc(Cl)cc1)c1ccc2c(c1)c(-c1cccc(Cl)c1)cc(=O)n2C [tipifarnib]
Outline: as §1

[6] = compound: NC(=O)Nc1cc(-c2cccc(F)c2)sc1C(=O)N[C@H]1CCCNC1
Outline: as §1

[7] = compound: NC(=O)c1cnc(N[C@@H]2CCCC[C@@H]2N)nc1Nc1cccc(-n2nccn2)c1
Outline: as §1

[8] = compound: NC1(c2ccc(-c3nc4ccn5c(=O)[nH]nc5c4cc3-c3ccccc3)cc2)CCC1
Outline: as §1

Chain of UniProt P22692 (P22692 whole entry, looked up): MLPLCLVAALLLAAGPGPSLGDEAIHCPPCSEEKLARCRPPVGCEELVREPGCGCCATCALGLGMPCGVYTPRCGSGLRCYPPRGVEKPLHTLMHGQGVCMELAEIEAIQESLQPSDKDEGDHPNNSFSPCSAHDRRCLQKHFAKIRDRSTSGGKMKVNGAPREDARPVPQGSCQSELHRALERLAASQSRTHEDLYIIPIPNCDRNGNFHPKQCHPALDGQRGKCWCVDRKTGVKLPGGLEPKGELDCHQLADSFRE
Chain of UniProt O75367 (O75367 whole entry, looked up): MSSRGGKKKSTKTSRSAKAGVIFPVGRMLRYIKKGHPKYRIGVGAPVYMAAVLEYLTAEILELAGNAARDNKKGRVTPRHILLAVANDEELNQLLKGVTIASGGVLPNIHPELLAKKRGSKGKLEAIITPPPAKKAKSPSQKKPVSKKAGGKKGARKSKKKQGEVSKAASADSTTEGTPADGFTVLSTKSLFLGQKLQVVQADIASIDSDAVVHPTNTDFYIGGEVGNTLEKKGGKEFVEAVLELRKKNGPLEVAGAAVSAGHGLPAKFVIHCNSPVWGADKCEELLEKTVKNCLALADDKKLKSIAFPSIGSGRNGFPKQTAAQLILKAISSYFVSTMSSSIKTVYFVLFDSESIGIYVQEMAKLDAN
Chain of UniProt Q0VDF9 (Q0VDF9 whole entry, looked up): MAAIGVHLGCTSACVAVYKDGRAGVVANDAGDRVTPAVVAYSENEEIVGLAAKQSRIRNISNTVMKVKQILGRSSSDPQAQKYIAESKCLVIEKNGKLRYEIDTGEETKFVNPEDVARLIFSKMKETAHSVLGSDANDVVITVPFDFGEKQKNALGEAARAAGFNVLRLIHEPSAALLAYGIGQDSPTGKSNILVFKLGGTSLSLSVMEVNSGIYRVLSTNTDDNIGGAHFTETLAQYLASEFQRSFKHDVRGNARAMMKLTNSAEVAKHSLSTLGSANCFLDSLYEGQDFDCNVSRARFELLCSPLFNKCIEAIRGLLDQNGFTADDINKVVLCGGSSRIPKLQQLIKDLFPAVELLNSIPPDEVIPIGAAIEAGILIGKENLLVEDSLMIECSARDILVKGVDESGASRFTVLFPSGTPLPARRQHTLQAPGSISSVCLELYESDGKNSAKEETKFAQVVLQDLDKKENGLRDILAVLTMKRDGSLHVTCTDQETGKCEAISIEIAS
Chain of UniProt Q9BQQ3 (Q9BQQ3 whole entry, looked up): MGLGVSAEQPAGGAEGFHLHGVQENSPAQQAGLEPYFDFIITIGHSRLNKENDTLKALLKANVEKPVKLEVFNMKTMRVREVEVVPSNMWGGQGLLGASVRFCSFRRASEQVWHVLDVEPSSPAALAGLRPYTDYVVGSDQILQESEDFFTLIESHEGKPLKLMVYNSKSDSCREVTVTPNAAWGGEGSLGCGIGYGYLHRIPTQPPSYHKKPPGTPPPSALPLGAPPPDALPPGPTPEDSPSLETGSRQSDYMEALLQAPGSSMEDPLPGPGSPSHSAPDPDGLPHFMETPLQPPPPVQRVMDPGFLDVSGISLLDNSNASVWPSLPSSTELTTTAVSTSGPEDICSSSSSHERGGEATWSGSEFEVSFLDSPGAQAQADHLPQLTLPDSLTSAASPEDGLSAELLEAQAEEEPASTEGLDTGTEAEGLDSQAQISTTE
Chain of UniProt P02724 (P02724 whole entry, looked up): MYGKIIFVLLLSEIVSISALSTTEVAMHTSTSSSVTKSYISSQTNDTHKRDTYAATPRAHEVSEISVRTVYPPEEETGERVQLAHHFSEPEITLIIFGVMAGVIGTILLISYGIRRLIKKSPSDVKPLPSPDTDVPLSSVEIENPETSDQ
Chain of UniProt P52333 (P52333 whole entry, looked up): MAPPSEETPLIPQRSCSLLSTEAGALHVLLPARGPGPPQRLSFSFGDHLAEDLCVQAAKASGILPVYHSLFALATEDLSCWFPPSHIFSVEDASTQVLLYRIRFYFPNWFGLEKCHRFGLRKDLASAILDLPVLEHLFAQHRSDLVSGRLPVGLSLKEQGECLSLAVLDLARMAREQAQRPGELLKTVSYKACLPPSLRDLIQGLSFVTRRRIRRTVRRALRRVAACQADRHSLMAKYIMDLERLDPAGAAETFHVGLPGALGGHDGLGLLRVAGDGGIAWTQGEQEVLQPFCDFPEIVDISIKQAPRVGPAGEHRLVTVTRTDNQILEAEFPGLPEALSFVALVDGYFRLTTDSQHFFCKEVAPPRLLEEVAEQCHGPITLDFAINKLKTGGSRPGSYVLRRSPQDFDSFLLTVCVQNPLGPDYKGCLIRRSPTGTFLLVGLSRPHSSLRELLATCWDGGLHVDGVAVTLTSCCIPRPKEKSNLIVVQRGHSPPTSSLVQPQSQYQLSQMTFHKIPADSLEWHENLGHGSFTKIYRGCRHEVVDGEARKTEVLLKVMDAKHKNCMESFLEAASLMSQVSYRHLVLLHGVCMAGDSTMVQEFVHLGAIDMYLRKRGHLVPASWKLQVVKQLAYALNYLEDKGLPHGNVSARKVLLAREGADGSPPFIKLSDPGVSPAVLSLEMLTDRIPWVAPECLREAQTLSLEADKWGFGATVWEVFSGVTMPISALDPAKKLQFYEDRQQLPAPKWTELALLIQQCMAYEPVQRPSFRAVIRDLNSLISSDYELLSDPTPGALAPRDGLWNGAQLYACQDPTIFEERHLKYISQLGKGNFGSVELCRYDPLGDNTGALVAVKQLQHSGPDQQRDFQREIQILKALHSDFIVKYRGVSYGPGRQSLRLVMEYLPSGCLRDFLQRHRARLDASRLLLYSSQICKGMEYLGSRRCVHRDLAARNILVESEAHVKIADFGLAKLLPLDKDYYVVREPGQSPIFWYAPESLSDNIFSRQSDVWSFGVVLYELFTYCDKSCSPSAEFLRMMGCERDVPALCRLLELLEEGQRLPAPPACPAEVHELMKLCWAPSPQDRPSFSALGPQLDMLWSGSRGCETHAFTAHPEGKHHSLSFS
Chain of UniProt P80108 (P80108 whole entry, looked up): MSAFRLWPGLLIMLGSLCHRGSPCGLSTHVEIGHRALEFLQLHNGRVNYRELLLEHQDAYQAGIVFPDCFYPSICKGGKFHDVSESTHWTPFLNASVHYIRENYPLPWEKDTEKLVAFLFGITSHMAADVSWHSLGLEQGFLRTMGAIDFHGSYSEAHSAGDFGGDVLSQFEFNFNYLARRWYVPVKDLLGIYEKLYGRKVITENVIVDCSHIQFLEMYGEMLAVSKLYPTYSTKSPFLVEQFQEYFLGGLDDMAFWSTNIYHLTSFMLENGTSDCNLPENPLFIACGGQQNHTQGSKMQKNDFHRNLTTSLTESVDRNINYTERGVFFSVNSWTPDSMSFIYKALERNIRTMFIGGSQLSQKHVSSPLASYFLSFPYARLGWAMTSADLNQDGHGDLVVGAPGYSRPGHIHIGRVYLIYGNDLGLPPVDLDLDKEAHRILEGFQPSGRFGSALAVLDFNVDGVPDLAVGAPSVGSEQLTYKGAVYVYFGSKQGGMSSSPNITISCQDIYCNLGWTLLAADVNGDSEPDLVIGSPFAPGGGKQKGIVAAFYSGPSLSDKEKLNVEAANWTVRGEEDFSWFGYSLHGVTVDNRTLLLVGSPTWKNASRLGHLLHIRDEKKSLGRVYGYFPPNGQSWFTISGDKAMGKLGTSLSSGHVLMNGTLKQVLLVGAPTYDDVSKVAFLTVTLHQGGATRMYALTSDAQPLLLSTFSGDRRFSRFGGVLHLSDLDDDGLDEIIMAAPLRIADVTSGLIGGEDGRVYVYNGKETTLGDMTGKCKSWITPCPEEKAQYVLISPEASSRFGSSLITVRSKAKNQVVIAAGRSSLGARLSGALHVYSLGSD
Chain of UniProt P43250 (P43250 whole entry, looked up): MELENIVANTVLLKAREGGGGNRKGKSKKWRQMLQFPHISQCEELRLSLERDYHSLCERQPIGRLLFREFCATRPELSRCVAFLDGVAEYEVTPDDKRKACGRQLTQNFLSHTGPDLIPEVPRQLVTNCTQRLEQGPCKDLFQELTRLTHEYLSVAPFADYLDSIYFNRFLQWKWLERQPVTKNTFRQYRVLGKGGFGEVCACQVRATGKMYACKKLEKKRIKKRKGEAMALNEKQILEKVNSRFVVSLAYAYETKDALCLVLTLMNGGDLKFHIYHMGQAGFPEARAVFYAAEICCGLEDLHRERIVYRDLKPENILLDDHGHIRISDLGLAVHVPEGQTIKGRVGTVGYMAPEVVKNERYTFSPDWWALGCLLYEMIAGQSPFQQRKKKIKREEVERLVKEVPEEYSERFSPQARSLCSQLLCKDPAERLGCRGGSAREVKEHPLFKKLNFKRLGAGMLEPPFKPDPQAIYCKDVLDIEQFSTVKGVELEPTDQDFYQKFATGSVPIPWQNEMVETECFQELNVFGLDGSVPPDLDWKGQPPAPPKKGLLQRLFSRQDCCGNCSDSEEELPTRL
Chain of UniProt P17096 (P17096 whole entry, looked up): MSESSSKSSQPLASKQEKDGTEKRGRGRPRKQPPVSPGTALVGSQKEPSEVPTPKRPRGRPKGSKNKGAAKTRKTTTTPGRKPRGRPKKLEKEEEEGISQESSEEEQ
Chain of UniProt Q9UKP3 (Q9UKP3 whole entry, looked up): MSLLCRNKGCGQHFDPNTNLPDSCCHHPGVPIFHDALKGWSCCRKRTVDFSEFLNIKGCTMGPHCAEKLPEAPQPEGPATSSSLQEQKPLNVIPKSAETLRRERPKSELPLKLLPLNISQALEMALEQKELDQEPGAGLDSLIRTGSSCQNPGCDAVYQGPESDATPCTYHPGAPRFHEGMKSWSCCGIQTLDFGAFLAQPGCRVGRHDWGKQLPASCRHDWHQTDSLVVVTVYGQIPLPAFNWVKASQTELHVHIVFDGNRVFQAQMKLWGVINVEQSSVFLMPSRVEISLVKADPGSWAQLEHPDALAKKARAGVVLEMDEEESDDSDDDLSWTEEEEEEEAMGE

Row | Target | log2 fold change (lapatinib) | log2 fold change (pictilisib) | log2 fold change (crizotinib) | log2 fold change [1] | log2 fold change (duvelisib) | log2 fold change (gandotinib) | log2 fold change (tozasertib) | log2 fold change (doramapimod) | log2 fold change (bafetinib) | log2 fold change [2] | log2 fold change (nilotinib) | log2 fold change [3] | log2 fold change (dasatinib) | log2 fold change [4] | log2 fold change [5] | log2 fold change (quisinostat) | log2 fold change (tipifarnib) | log2 fold change [6] | log2 fold change [7] | log2 fold change [8]
1 | HAUS4 (UniProt Q9H6D7) | 0.021 | -0.02 | -0.083 | -0.063 | -0.031 | -0.009 | 0.042 | 0.043 | 0.003 | 0.099 | 0.03 | -0.05 | -0.052 | 0.016 | 0.052 | -0.065 | -0.021 | 0.053 | 0.014 | -0.012
2 | IMPDH2 (UniProt P12268) | 0.027 | 0.043 | -0.007 | -0.011 | -0.012 | -0.04 | -0.017 | 0.029 | 0.041 | 0.012 | 0 | -0.009 | -0.036 | -0.009 | 0.004 | -0.073 | 0.029 | 0.006 | -0.016 | 0.031
3 | KDM1A (UniProt O60341) | -0.01 | -0.029 | -0.036 | -0.055 | -0.025 | -0.056 | -0.031 | 0.015 | -0.016 | 0.025 | -0.009 | 0.007 | -0.023 | 0.005 | 0.012 | -0.045 | -0.052 | 0.029 | 0.007 | -0.026
4 | HMGA1 (UniProt P17096) | -0.023 | 0.03 | 0.007 | -0.27 | 0.058 | 0.069 | -0.062 | -0.02 | 0.043 | 0.036 | 0.035 | 0.039 | -0.012 | 0.014 | -0.08 | -0.018 | 0.032 | -0.004 | -0.025 | -0.059
5 | GRK6 isoform 2 (UniProt P43250) | -0.122 | -0.088 | 0.084 | -0.066 | -0.04 | 0.058 | -0.063 | 0.046 | 0.065 | 0.028 | -0.024 | 0.094 | 0.023 | 0.005 | -0.014 | -0.043 | 0 | 0.012 | 0.028 | -0.097
6 | HADHA (UniProt P40939) | 0.1 | 0.077 | 0.063 | -0.01 | 0.037 | 0.129 | -0.013 | 0.207 | 0.032 | -0.053 | 0.051 | -0.024 | -0.036 | 0.002 | 0.03 | -0.082 | 0.025 | -0.077 | -0.071 | 0.078
7 | HSPA14 (UniProt Q0VDF9) | -0.016 | 0.023 | -0.02 | -0.038 | 0.007 | -0.039 | 0.018 | 0.003 | -0.026 | 0.037 | -0.032 | -0.001 | -0.018 | 0.009 | 0.034 | -0.026 | 0.021 | 0.037 | 0.001 | -0.025
8 | HMGN5 (UniProt Q5JSK9) | -0.04 | 0.017 | – | – | – | – | 0.074 | – | -0.04 | – | -0.074 | 0.062 | – | -0.036 | – | – | 0.076 | – | -0.035 | –
9 | H2AFY (UniProt O75367) | -0.021 | 0.036 | 0.051 | -0.135 | 0.01 | 0.084 | -0.108 | -0.138 | -0.011 | 0.049 | 0.013 | 0.003 | -0.087 | -0.003 | 0.005 | -0.099 | 0.005 | 0.058 | 0.001 | -0.034
10 | GYPA (UniProt P02724) | 0.074 | -0.01 | 0.017 | 0.528 (active) | 0.013 | -0.197 | -0.02 | -0.033 | 0.229 | -0.234 | – | – | 0.097 | – | 0.045 | -0.062 | – | 0.026 | -0.047 | -0.024
11 | HNRNPUL1 (UniProt M0R247) | – | 0.038 | – | 0.014 | – | -0.014 | – | – | 0.008 | 0.034 | – | – | – | – | – | – | – | – | – | -0.063
12 | GPLD1 (UniProt P80108) | – | – | -0.108 | – | -0.049 | – | – | 0.081 | – | – | – | – | -0.255 | – | 0 | 0.108 | – | 0.153 | – | –
13 | IGFBP4 (UniProt P22692) | -0.007 | 0.015 | -0.042 | 0 | -0.029 | 0.019 | – | 0.014 | -0.149 | 0.095 | 0.005 | -0.01 | 0.085 | -0.053 | -0.022 | -0.049 | 0.119 | -0.021 | 0.293 | -0.026
14 | ITGB1BP2 (UniProt Q9UKP3) | – | – | – | -0.18 | -0.005 | 0.86 (active) | -0.259 | – | – | 0.548 | – | – | -0.104 | – | 0.249 | – | – | – | – | –
15 | HDAC3 (UniProt E7ESJ6) | -0.073 | – | – | – | – | – | – | – | – | – | – | – | – | – | – | – | – | – | 0.058 | –
16 | KDM5B isoform 2 (UniProt Q9UGL1) | -0.006 | -0.041 | -0.02 | -0.003 | 0 | 0.257 | 0.13 | -0.033 | -0.013 | 0.29 | – | – | 0.021 | – | -0.049 | -0.117 | – | -0.085 | 0.034 | -0.049
17 | GORASP1 (UniProt Q9BQQ3) | -0.031 | – | 0.015 | -0.103 | -0.018 | 0.002 | -0.087 | 0.015 | – | -0.028 | 0.011 | -0.02 | -0.019 | 0.034 | 0.048 | 0.034 | -0.006 | -0.071 | 0.177 | -0.11
18 | HTT (UniProt P42858) | – | -0.028 | -0.042 | -0.012 | -0.016 | -0.124 | 0.002 | 0.006 | -0.112 | 0.094 | -0.106 | 0.003 | 0.001 | 0.072 | 0.072 | -0.081 | -0.072 | 0.041 | – | 0.005
19 | JAK3 (UniProt P52333) | -0.002 | 0.01 | 0.051 | 0.418 | – | -0.526 | – | -0.081 | 0.14 | -0.612 (active) | – | – | – | – | – | 0.131 | – | 0.008 | -0.056 | –
20 | ITPR2 (UniProt Q14571) | -0.571 | – | – | – | -0.004 | – | – | – | – | – | -0.008 | -0.081 | 0.019 | 0.048 | -0.078 | – | 0.003 | – | 0.277 | -0.12
21 | GYPA, A0A2R8Y7F9 | – | -0.033 | – | -0.562 | – | 0.202 | – | – | -0.029 | 0.17 | – | – | – | – | – | – | – | – | – | –
